# The sample as a whole holds a higher share of the strongest signals than the screen did.
# Experiments:
# Experiment in all cases: glycan array binding signal (z-score within array); higher = stronger binding
# Conditions in all cases: glycan notation: IUPAC condensed, linker removed
# [1] = target: Fuc(a1-2)Gal(b1-4)GlcNAc
# Outline: (§1)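 Glycan array data were curated from 3228 arrays in the Consortium for Functional Glycomics database and kept only where the protein sequence was available. Glycan names were converted to IUPAC-condensed notation, and columns mapping to the same glycan were averaged. The binding signal is a within-array Z-score, averaged across arrays of the same protein sequence at different concentrations or buffers and across linkers. Negative Z-scores can be read as non-binding.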
# [2] = target: Fuc(a1-2)Gal(b1-4)GlcNAc(b1-2)[Fuc(a1-2)Gal(b1-4)GlcNAc(b1-4)]Man(a1-3)[Fuc(a1-2)Gal(b1-4)GlcNAc(b1-2)Man(a1-6)]Man(b1-4)GlcNAc(b1-4)GlcNAc
# Outline: as §1
# [3] = target: Fuc(a1-2)Gal(b1-4)[Fuc(a1-3)]GlcNAc
# Outline: as §1
# [4] = target: Fuc(a1-2)Gal6S(b1-3)GlcNAc
# Outline: as §1
# [5] = target: Fuc(a1-2)[Gal(a1-3)]Gal(b1-3)GlcNAc(b1-6)GalNAc
# Outline: as §1
# [6] = target: Fuc(a1-2)[Gal(a1-4)]Gal(b1-4)GlcNAc
# Outline: as §1
# [7] = target: Fuc(a1-2)[GalNAc(a1-3)]Gal(b1-3)GlcNAc(b1-3)GalNAc
# Outline: as §1
# [8] = target: Fuc(a1-3)GlcNAc
# Outline: as §1
# [9] = target: Gal(a1-3)Gal(b1-4)GlcNAc
# Outline: as §1
# [10] = target: Gal(a1-3)[Gal(a1-4)]Gal(b1-4)GlcNAc
# Outline: as §1
# [11] = target: Gal(b1-2)Gal
# Outline: as §1
# [12] = target: Gal(b1-3)GlcNAc(b1-3)Gal(b1-4)GlcNAc(b1-6)[Gal(b1-3)GlcNAc(b1-3)]Gal(b1-4)Glc
# Outline: as §1
# [13] = target: Gal(b1-4)GlcNAc(b1-2)Man(a1-3)Man(b1-4)GlcNAc(b1-4)GlcNAc
# Outline: as §1
# [14] = target: Gal(b1-4)GlcNAc(b1-2)[Gal(b1-4)GlcNAc(b1-4)]Man(a1-3)[GlcNAc(b1-4)][Gal(b1-4)GlcNAc(b1-2)[Gal(b1-4)GlcNAc(b1-6)]Man(a1-6)]Man(b1-4)GlcNAc(b1-4)GlcNAc
# Outline: as §1
# [15] = target: Gal(b1-4)GlcNAc(b1-3)Gal(b1-4)GlcNAc(b1-2)Man(a1-3)[Gal(b1-4)GlcNAc(b1-3)Gal(b1-4)GlcNAc(b1-2)Man(a1-6)]Man(b1-4)GlcNAc(b1-4)GlcNAc
# Outline: as §1
# [16] = target: Gal(b1-4)GlcNAc(b1-3)Gal(b1-4)GlcNAc(b1-3)GalNAc
# Outline: as §1
# [17] = target: Gal(b1-4)GlcNAc(b1-3)Gal(b1-4)GlcNAc(b1-3)[Gal(b1-4)GlcNAc(b1-3)Gal(b1-4)GlcNAc(b1-6)]GalNAc
# Outline: as §1
# [18] = target: Gal(b1-6)Gal
# Outline: as §1
# [19] = target: Gal3S(b1-4)Glc
# Outline: as §1
# [20] = target: Gal3S(b1-4)GlcNAc
# Outline: as §1
# [21] = target: Gal3S(b1-4)[Fuc(a1-3)]Glc6S
# Outline: as §1
# [22] = target: Gal3S4S(b1-4)GlcNAc
# Outline: as §1
# [23] = target: Gal6S(b1-4)GlcNAc
# Outline: as §1
# [24] = target: GalNAc(b1-3)Gal(a1-6)Gal(b1-4)Glc
# Outline: as §1
# [25] = target: GalNAc(b1-4)GlcNAc(b1-2)Man
# Outline: as §1
# [26] = target: Glc(a1-4)Glc(a1-4)Glc(a1-4)Glc
# Outline: as §1
# [27] = target: GlcNAc(a1-4)Gal(b1-4)GlcNAc(b1-3)Gal(b1-4)[Fuc(a1-3)]GlcNAc(b1-3)Gal(b1-4)[Fuc(a1-3)]GlcNAc
# Outline: as §1
# [28] = target: GlcNAc(b1-3)Gal(b1-4)GlcNAc(b1-2)[GlcNAc(b1-3)Gal(b1-4)GlcNAc(b1-6)]Man(a1-6)[GlcNAc(b1-3)Gal(b1-4)GlcNAc(b1-2)Man(a1-3)]Man(b1-4)GlcNAc(b1-4)GlcNAc
# Outline: as §1
# [29] = target: GlcNAc(b1-3)Gal(b1-4)GlcNAc(b1-3)Gal(b1-4)GlcNAc(b1-2)Man(a1-3)[GlcNAc(b1-3)Gal(b1-4)GlcNAc(b1-3)Gal(b1-4)GlcNAc(b1-2)Man(a1-6)]Man(b1-4)GlcNAc(b1-4)GlcNAc
# Outline: as §1
# [30] = target: GlcNAc(b1-3)Gal(b1-4)GlcNAc(b1-3)[GlcNAc(b1-3)Gal(b1-4)GlcNAc(b1-3)]GalNAc
# Outline: as §1
# [31] = target: GlcNAc(b1-4)GlcNAc(b1-4)GlcNAc(b1-4)GlcNAc(b1-4)GlcNAc
# Outline: as §1
# [32] = target: Kdn(a2-6)Gal(b1-4)GlcNAc
# Outline: as §1
# [33] = target: Man(a1-2)Man(a1-3)[Man(a1-6)]Man(a1-6)[Man(a1-2)Man(a1-3)]Man(b1-4)GlcNAc(b1-4)GlcNAc
# Outline: as §1
# [34] = target: Man(a1-3)[Man(a1-6)]Man(a1-6)[Man(a1-3)]Man
# Outline: as §1
# [35] = target: Neu5Ac(a2-3)Gal(b1-3)GalNAc(b1-4)[Neu5Ac(a2-3)]Gal(b1-4)Glc
# Outline: as §1
# [36] = target: Neu5Ac(a2-3)Gal(b1-3)GlcNAc(b1-2)Man
# Outline: as §1
# [37] = target: Neu5Ac(a2-3)Gal(b1-4)GlcNAc(b1-2)Man
# Outline: as §1
# [38] = target: Neu5Ac(a2-3)Gal(b1-4)GlcNAc(b1-2)Man(a1-3)[Neu5Ac(a2-3)Gal(b1-4)GlcNAc(b1-2)Man(a1-6)]Man(b1-4)GlcNAc(b1-4)[Fuc(a1-6)]GlcNAc
# Outline: as §1
# [39] = target: Neu5Ac(a2-3)Gal(b1-4)GlcNAc(b1-2)[Neu5Ac(a2-3)Gal(b1-4)GlcNAc(b1-4)]Man(a1-3)[GlcNAc(b1-4)][Neu5Ac(a2-3)Gal(b1-4)GlcNAc(b1-2)[Neu5Ac(a2-3)Gal(b1-4)GlcNAc(b1-6)]Man(a1-6)]Man(b1-4)GlcNAc(b1-4)GlcNAc
# Outline: as §1
# [40] = target: Neu5Ac(a2-3)Gal(b1-4)GlcNAc(b1-3)Gal(b1-4)GlcNAc(b1-3)Gal(b1-4)GlcNAc(b1-2)Man(a1-3)[Neu5Ac(a2-3)Gal(b1-4)GlcNAc(b1-3)Gal(b1-4)GlcNAc(b1-3)Gal(b1-4)GlcNAc(b1-2)Man(a1-6)]GalNAc
# Outline: as §1
# [41] = target: Neu5Ac(a2-3)Gal(b1-4)GlcNAc(b1-3)Gal(b1-4)GlcNAc(b1-3)[Neu5Ac(a2-3)Gal(b1-4)GlcNAc(b1-3)Gal(b1-4)GlcNAc(b1-6)]GalNAc
# Outline: as §1
# [42] = target: Neu5Ac(a2-3)Gal(b1-4)[Fuc(a1-3)]GlcNAc(b1-2)Man
# Outline: as §1
# [43] = target: Neu5Ac(a2-3)Gal(b1-4)[Fuc(a1-3)]GlcNAc(b1-3)GalNAc
# Outline: as §1
# [44] = target: Neu5Ac(a2-3)[GalNAc(b1-4)]Gal(b1-4)Glc
# Outline: as §1
# [45] = target: Neu5Ac(a2-6)Gal
# Outline: as §1
# [46] = target: Neu5Ac(a2-6)Gal(b1-4)GlcNAc(b1-2)Man
# Outline: as §1
# [47] = target: Neu5Ac(a2-6)Gal(b1-4)GlcNAc(b1-2)Man(a1-3)Man(b1-4)GlcNAc(b1-4)GlcNAc
# Outline: as §1
# [48] = target: Neu5Ac(a2-6)Gal(b1-4)GlcNAc(b1-2)Man(a1-6)[GlcNAc(b1-2)Man(a1-3)]Man(b1-4)GlcNAc(b1-4)GlcNAc
# Outline: as §1
# [49] = target: Neu5Ac(a2-6)Gal(b1-4)GlcNAc(b1-3)Gal(b1-3)GlcNAc
# Outline: as §1
# [50] = target: Neu5Ac(a2-6)Gal(b1-4)GlcNAc(b1-3)Gal(b1-4)GlcNAc(b1-3)Gal(b1-4)GlcNAc(b1-2)Man(a1-3)[Neu5Ac(a2-6)Gal(b1-4)GlcNAc(b1-3)Gal(b1-4)GlcNAc(b1-3)Gal(b1-4)GlcNAc(b1-2)Man(a1-6)]GalNAc
# Outline: as §1
# [51] = target: Neu5Ac(a2-6)Gal(b1-4)GlcNAc(b1-3)Gal(b1-4)GlcNAc(b1-3)[Neu5Ac(a2-6)Gal(b1-4)GlcNAc(b1-3)Gal(b1-4)GlcNAc(b1-6)]GalNAc
# Outline: as §1
# [52] = target: Neu5Ac(a2-8)Neu5Ac
# Outline: as §1
# [53] = target: Neu5Ac(a2-8)Neu5Ac(a2-3)[GalNAc(b1-4)]Gal(b1-4)Glc
# Outline: as §1
# [54] = target: Neu5Ac9Ac(a2-3)Gal(b1-4)GlcNAc
# Outline: as §1
# [55] = target: Neu5Gc(a2-6)GalNAc
# Outline: as §1
# [56] = target: Neu5Gc(b2-6)Gal(b1-4)GlcNAc
# Outline: as §1
binder,measurement,setting,value
"HA-00510 (Pseudomonas aeruginosa), Q02V39_PSEAB (protein) GVPIVNIATPNGAGLSNNHFRDYNVGANGLILNNATGKTQGTQLGGIILGNPNLKGQAAQVILNQVTGGNRSTLAGYTEVAGQSARVIVANPHGITCQGCGFINTPRATLTTGKPIMDGQRLERFQVDGGDIVVEGAELNVGNLEQFDLITRSAKLNAKLYAKNLNIVTGRNDVQADSLQATPRAADGSEKPQLAIDSSALGGMYAGAIRLVGTEQGVGVKLAGDMAASGGDIRIDASGKLSLAQASSQGDLKIAAQAVELNGKTYAGGSAEIRSAEELVNRQS",glycan array binding signal (z-score),[1],0.548
same,glycan array binding signal (z-score),[2],1.8
same,glycan array binding signal (z-score),[3],-0.457
same,glycan array binding signal (z-score),[4],-1.39
same,glycan array binding signal (z-score),[5],-0.268
same,glycan array binding signal (z-score),[6],0.219
same,glycan array binding signal (z-score),[7],2.45
same,glycan array binding signal (z-score),[8],0.219
same,glycan array binding signal (z-score),[9],0.209
same,glycan array binding signal (z-score),[10],0.326
same,glycan array binding signal (z-score),[11],-0.657
same,glycan array binding signal (z-score),[12],0.121
same,glycan array binding signal (z-score),[13],-0.221
same,glycan array binding signal (z-score),[14],0.347
same,glycan array binding signal (z-score),[15],6.41
same,glycan array binding signal (z-score),[16],3.26
same,glycan array binding signal (z-score),[17],3.88
same,glycan array binding signal (z-score),[18],-0.435
same,glycan array binding signal (z-score),[19],0.114
same,glycan array binding signal (z-score),[20],-0.217
same,glycan array binding signal (z-score),[21],0.258
same,glycan array binding signal (z-score),[22],-0.526
same,glycan array binding signal (z-score),[23],-0.516
same,glycan array binding signal (z-score),[24],-0.551
same,glycan array binding signal (z-score),[25],-1.01
same,glycan array binding signal (z-score),[26],0.18
same,glycan array binding signal (z-score),[27],0.682
same,glycan array binding signal (z-score),[28],0.061
same,glycan array binding signal (z-score),[29],4.3
same,glycan array binding signal (z-score),[30],-0.255
same,glycan array binding signal (z-score),[31],0.345
same,glycan array binding signal (z-score),[32],-0.045
same,glycan array binding signal (z-score),[33],-0.534
same,glycan array binding signal (z-score),[34],-0.502
same,glycan array binding signal (z-score),[35],0.112
same,glycan array binding signal (z-score),[36],-0.852
same,glycan array binding signal (z-score),[37],1.18
same,glycan array binding signal (z-score),[38],0.601
same,glycan array binding signal (z-score),[39],0.048
same,glycan array binding signal (z-score),[40],3.77
same,glycan array binding signal (z-score),[41],-0.447
same,glycan array binding signal (z-score),[42],-1.16
same,glycan array binding signal (z-score),[43],2.86
same,glycan array binding signal (z-score),[44],-0.269
same,glycan array binding signal (z-score),[45],0.437
same,glycan array binding signal (z-score),[46],2.52
same,glycan array binding signal (z-score),[47],-0.14
same,glycan array binding signal (z-score),[48],-0.425
same,glycan array binding signal (z-score),[49],2.34
same,glycan array binding signal (z-score),[50],3.69
same,glycan array binding signal (z-score),[51],2.75
same,glycan array binding signal (z-score),[52],0.611
same,glycan array binding signal (z-score),[53],-0.094
same,glycan array binding signal (z-score),[54],0.419
same,glycan array binding signal (z-score),[55],-0.059
same,glycan array binding signal (z-score),[56],-0.019
